Measurements taken from PubChem BioAssay.
Active and inactive are the calls of the source.

Assays:
[1] = optical density shifts of acrAB sulA E. coli – strain DRC41, OD650, 48 h, E. coli filamentation inducer project, primary screen (AID 1152); conditions: higher = more signal, called active from +8 up or from −8 down;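 further: E. coli MC1000 strain DRC41 lacking acrAB efflux pump and sulA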
[2] = probe aLefty1 binding on compound microarray – biochemical, small-molecule microarray, 635/667 nm fluorescence, primary screen (AID 1153); conditions: higher = more signal;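 further: score merges spot fluorescence with signal-to-noise ratio from the scanned slide images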
[3] = plasmodial surface anion channel blockers, osmotic lysis – cell-based, P. falciparum Indochina, OD700, 1 h, primary screen (AID 1154); conditions: P. falciparum Indochina infected RBC osmotic lysis, higher = more signal, called active from +8 up or from −8 down
[4] = plasmodial surface anion channel blockers, osmotic lysis – cell-based, P. falciparum Indochina, OD700, 2 h, primary screen (AID 1155);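 further: lysis reports solute entry through the parasite surface anion channel PSAC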; conditions: P. falciparum Indochina infected erythrocytes, higher = more signal, called active from +8 up or from −8 down
[5] = changes in parasitized red cell lysis, either direction – P. falciparum Indochina, OD700, 3 h, PSAC antagonist project, primary screen (AID 1156); conditions: P. falciparum-infected erythrocytes, osmotic lysis, higher = more signal, called active from +8 up or from −8 down
[6] = plasmodial surface anion channel blockers, osmotic lysis – cell-based, P. falciparum Indochina, OD700, 18 h, primary screen (AID 1157); conditions: P. falciparum Indochina infected erythrocytes, osmotic lysis OD700, 18 h; higher = more signal, called active from +8 up or from −8 down
[7] = S6 kinase pathway phospho-S6 level changes – cell-based, A549, cytoblot, luminescence, serum-stimulated, primary screen (AID 1158); conditions: 5 h, higher = more signal;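 further: serum-stimulated A549 lung adenocarcinoma cells; signal is phosphorylated S6 detected by cytoblot immunostaining with HRP secondary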
[8] = target: NADPH oxidase 2 (Homo sapiens) (UniProt P04839); assay: compounds shifting NOX2 Amplex Red fluorescence – cell-based, HEK293-NOX2, PMA-stimulated, NOX inhibitor project, primary screen (AID 1159); conditions: 45 min, higher = more signal, called active from +8 up or from −8 down; further: test concentration not given here
Chain of NADPH oxidase 2 (Homo sapiens) (P04839 whole entry, looked up): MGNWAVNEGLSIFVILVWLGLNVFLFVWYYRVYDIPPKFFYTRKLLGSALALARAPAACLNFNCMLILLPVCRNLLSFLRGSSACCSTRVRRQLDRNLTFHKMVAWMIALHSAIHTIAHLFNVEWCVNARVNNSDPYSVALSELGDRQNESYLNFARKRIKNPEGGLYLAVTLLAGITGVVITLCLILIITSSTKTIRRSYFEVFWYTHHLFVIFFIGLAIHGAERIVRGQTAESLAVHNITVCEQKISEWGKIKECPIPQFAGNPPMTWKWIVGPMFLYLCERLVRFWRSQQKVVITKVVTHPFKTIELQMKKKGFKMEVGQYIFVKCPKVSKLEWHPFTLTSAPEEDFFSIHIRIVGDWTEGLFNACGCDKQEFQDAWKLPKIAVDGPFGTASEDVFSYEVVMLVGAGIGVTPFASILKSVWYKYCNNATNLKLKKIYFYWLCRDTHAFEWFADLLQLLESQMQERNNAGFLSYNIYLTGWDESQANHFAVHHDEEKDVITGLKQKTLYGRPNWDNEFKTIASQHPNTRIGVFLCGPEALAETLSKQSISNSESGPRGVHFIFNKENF

[9] = target: NADPH oxidase 4 (Homo sapiens) (UniProt Q9NPH5); assay: compounds shifting NOX4 Amplex Red fluorescence – cell-based, HEK293-NOX4, tetracycline-induced, NOX inhibitor project, primary screen (AID 1160); conditions: HEK293-NOX4, Amplex Red H2O2 fluorescence, 45 min; higher = more signal, called active from +8 up or from −8 down
Chain of NADPH oxidase 4 (Homo sapiens) (Q9NPH5 whole entry, looked up): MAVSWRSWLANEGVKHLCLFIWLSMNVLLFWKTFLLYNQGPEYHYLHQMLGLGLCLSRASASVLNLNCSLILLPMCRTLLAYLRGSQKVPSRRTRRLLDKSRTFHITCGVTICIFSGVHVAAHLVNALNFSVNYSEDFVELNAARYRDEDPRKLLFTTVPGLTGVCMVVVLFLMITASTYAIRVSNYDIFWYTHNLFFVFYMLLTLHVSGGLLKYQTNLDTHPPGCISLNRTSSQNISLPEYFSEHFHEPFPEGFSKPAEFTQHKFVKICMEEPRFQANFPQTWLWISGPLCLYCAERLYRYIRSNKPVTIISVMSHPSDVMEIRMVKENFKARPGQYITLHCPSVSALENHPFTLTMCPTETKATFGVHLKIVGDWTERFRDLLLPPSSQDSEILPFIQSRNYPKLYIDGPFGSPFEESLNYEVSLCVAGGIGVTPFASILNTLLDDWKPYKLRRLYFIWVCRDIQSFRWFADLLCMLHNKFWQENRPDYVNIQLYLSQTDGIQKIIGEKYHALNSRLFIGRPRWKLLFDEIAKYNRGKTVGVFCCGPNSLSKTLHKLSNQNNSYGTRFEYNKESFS

[10] = target: NADPH oxidase 5 (Homo sapiens) (UniProt Q96PH1); assay: compounds shifting NOX5 Amplex Red fluorescence – cell-based, HEK293-NOX5, NOX inhibitor project, primary screen (AID 1161); conditions: HEK293-NOX5, ionomycin, 45 min, higher = more signal
Chain of NADPH oxidase 5 (Homo sapiens) (Q96PH1 whole entry, looked up): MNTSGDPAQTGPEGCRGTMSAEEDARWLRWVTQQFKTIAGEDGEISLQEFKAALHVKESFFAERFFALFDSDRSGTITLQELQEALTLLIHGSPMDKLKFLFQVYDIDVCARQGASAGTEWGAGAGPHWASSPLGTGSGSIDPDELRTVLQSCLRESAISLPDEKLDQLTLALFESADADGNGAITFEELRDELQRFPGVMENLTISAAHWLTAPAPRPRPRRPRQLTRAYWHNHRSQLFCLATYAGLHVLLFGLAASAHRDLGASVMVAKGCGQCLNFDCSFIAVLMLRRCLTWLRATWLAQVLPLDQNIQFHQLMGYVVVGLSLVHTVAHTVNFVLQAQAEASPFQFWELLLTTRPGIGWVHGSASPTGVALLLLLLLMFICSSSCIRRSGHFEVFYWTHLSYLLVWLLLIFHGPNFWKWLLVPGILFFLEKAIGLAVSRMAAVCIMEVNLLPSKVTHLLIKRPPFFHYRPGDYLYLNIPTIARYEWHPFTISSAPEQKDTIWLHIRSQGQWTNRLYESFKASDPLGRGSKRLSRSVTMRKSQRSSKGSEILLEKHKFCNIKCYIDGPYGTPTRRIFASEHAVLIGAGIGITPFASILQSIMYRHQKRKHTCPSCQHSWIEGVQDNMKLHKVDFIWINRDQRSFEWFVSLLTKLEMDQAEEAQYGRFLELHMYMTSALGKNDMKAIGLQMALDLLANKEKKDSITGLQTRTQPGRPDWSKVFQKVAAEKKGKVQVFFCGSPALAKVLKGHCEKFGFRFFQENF

[11] = compound effects on lung adenocarcinoma cell viability – A549, calcein-AM fluorescence, 48 h, basal, profiling panel (AID 1162); conditions: higher = more signal; further: test concentration not given here
[12] = compound effects on differentiated 3T3-L1 adipocyte viability – cell-based, 3T3-L1 adipocytes, calcein-AM fluorescence, 48 h, basal, profiling panel (AID 1163); conditions: 3T3-L1 adipocytes viability, higher = more signal; further: test concentration not given here
[13] = compound effects on hepatocellular carcinoma cell viability – HepG2, calcein-AM fluorescence, 48 h, basal, profiling panel (AID 1164); conditions: higher = more signal; further: test concentration not given here
[14] = compound effects on multiple myeloma cell viability – MM1S, calcein-AM fluorescence, 48 h, basal, profiling panel (AID 1165); conditions: higher = more signal; further: test concentration not given here
[15] = calcein-AM signal in unstimulated myeloma cells – cell-based, calcein-AM fluorescence, 48 h, PK04 Diversity Set, profiling panel (AID 1166); conditions: RPMI8226 myeloma viability, higher = more signal;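 further: cells grown under basal conditions without added stimulus; test concentration not given here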
[16] = JC-1 mitochondrial signal, unstimulated HepG2 cells – cell-based, JC-1 fluorescence, 24 h, 100 nL compound, profiling panel (AID 1167); conditions: HepG2 mitochondrial potential, higher = more signal; further: test concentration not given here
[17] = JC-1 mitochondrial signal, unstimulated adipocytes – cell-based, JC-1 fluorescence, 3T3-L1 adipocytes, 24 h, 100 nL compound, profiling panel (AID 1168); conditions: JC-1 mitochondrial fluorescence, higher = more signal, called active from +8 up or from −8 down; further: test concentration not given here
[18] = JC-1 mitochondrial signal, unstimulated myeloma cells – cell-based, JC-1 fluorescence, RPMI8226, 24 h, 100 nL compound, profiling panel (AID 1169); conditions: JC-1 mitochondrial potential fluorescence, higher = more signal; further: test concentration not given here
[19] = JC-1 mitochondrial signal, unstimulated MM1S myeloma – cell-based, JC-1 fluorescence, 24 h, 100 nL compound, profiling panel (AID 1170); conditions: MM1S mitochondrial potential, higher = more signal; further: test concentration not given here
[20] = resazurin metabolic signal in A549 cells – cell-based, resazurin fluorescence, 24 h, PK04 Diversity Set, profiling panel (AID 1171); conditions: A549 viability, higher = more signal, called active from +8 up or from −8 down; further: test concentration not given here

In the case of `C[C@H]1CC[C@@H](C(=O)O)N[C@@H]1c1ccc(C#Cc2ccccc2)cc1`, the z-score [1] is reported as -0.553 (inactive), the composite z-score [2] is reported as -0.101 and the z-score [3] is reported as 0.0311 (inactive). For the same compound, the z-score [4] was -0.0838 (inactive), the z-score [5] was 0.26 (inactive) and the z-score [6] was -0.267 (inactive). The z-score [7] was -0.895, the z-score [8] was -0.217 (inactive) and the z-score [9] was 1.11 (inactive). For the same compound, the z-score [10] was 1.93, the z-score [11] was -2.1 and the z-score [12] was 0.196. The z-score [13] was -2.28, the z-score [14] was -3.57 and the z-score [15] was -3.49. The z-score [16] was -3.46, the z-score [17] was -0.272 (inactive) and the z-score [18] was -0.92. The z-score [19] was -1.59 and the z-score [20] was -0.522 (inactive).

For `CCOC(=O)[C@H](Cc1ccccc1)NC(=O)CCC1CC(OC(=O)NCCc2ccc(F)cc2)CC2(CCCC(COC(=O)NCCC(C)C)O2)O1` (stereo not given in full), the z-score [1] was -0.15 (inactive), the composite z-score [2] was 0.145 and the z-score [3] was -1.5 (inactive). For the same compound, the z-score [4] was -0.302 (inactive), the z-score [5] was 0.005 (inactive) and the z-score [6] was 0.0777 (inactive). For the same compound, the z-score [7] was 0.429, the z-score [8] was -0.0979 (inactive) and the z-score [9] was 0.397 (inactive). It also gave a z-score [10] of 0.7, a z-score [11] of 1.28 and a z-score [12] of -0.567. It also gave a z-score [13] of 0.368, a z-score [14] of 0.243 and a z-score [15] of -0.364. For the same compound, the z-score [16] was 0.362, the z-score [17] was 0.232 (inactive) and the z-score [18] was -0.353. For the same compound, the z-score [19] was -0.941 and the z-score [20] was 1.87 (inactive).

For `O=C1C2=CC[C@H]3C(=O)N(C4CCCCC4)C(=O)[C@H]3[C@H]2[C@H](O)[C@@H]2O[C@H]12`, the z-score [1] was -1.95 (inactive), the composite z-score [2] was -0.245 and the z-score [3] was -0.0599 (inactive). For the same compound, the z-score [4] was -0.153 (inactive), the z-score [5] was 0.215 (inactive) and the z-score [6] was -1.56 (inactive). For the same compound, the z-score [7] was -1.01, the z-score [8] was 0.951 (inactive) and the z-score [9] was 0.3 (inactive). The z-score [10] was 0.952, the z-score [11] was -3.85 and the z-score [12] was 1.13. It also gave a z-score [13] of -4.38, a z-score [14] of -3.05 and a z-score [15] of -3.91. For the same compound, the z-score [16] was 0.771, the z-score [17] was 2.71 (inactive) and the z-score [18] was -1.02. The z-score [19] was -2.83 and the z-score [20] was -2.67 (inactive).

For `CC(CCC(=O)OC[C@H]1O[C@H](C#Cc2ccccc2)C=C[C@@H]1Oc1ccc(C)cc1)=NO[C@@H](C)c1cc(-c2c(C)cc(C)cc2C)no1`, the z-score [1] was 0.357 (inactive), the composite z-score [2] was -0.0929 and the z-score [3] was 1.34 (inactive). The z-score [4] was 0.674 (inactive), the z-score [5] was 1.23 (inactive) and the z-score [6] was 0.221 (inactive). For the same compound, the z-score [7] was 0.814, the z-score [8] was 0.731 (inactive) and the z-score [9] was 0.344 (inactive). It also gave a z-score [10] of 0.287, a z-score [11] of -0.355 and a z-score [12] of 0.777. For the same compound, the z-score [13] was -0.338, the z-score [14] was -0.0941 and the z-score [15] was -2.61. The z-score [16] was 1.78, the z-score [17] was -0.495 (inactive) and the z-score [18] was 0.621. For the same compound, the z-score [19] was 0.114 and the z-score [20] was -0.366 (inactive).

With `O=C1C=C[C@@H](O)[C@@H]2[C@@H]3C(=O)N(C4CCCCC4)C(=O)[C@@H]3CC[C@@H]12` the z-score [1] was -0.188 (inactive), the composite z-score [2] was -0.0501 and the z-score [3] was 0.0831 (inactive). The z-score [4] was -0.0709 (inactive), the z-score [5] was -0.446 (inactive) and the z-score [6] was 0.0822 (inactive). The z-score [7] was -0.493, the z-score [8] was 0.33 (inactive) and the z-score [9] was 0.563 (inactive). The z-score [10] was -0.266, the z-score [11] was -0.0763 and the z-score [12] was 0.351. It also gave a z-score [13] of -0.602, a z-score [14] of -1.88 and a z-score [15] of -2.19. For the same compound, the z-score [16] was 1.23, the z-score [17] was -0.58 (inactive) and the z-score [18] was -0.733. For the same compound, the z-score [19] was -1.54 and the z-score [20] was 0.269 (inactive).

In the case of `CCN1C(C)=C(C(=O)OC)[C@@H](c2ccccc2)N2C(=O)[C@](O)(C(=O)OC)CC(C(C)=O)=C12`, the z-score [1] is reported as -0.0844 (inactive), the composite z-score [2] is reported as -0.22 and the z-score [3] is reported as 0.725 (inactive). The z-score [4] was 0.893 (inactive), the z-score [5] was 0.62 (inactive) and the z-score [6] was 0.195 (inactive). The z-score [7] was 0.825, the z-score [8] was 0.188 (inactive) and the z-score [9] was 0.724 (inactive). The z-score [10] was 0.697, the z-score [11] was 0.836 and the z-score [12] was -0.697. It also gave a z-score [13] of 0.634, a z-score [14] of 0.339 and a z-score [15] of 0.791. For the same compound, the z-score [16] was 0.93, the z-score [17] was 0.935 (inactive) and the z-score [18] was 0.138. The z-score [19] was 0.146 and the z-score [20] was -0.256 (inactive).

For `COC(=O)[C@H](C)NC(=O)CCC1CC(OC(=O)NCc2ccc3c(c2)OCO3)CC2(CCCC(COC(=O)NCCc3ccc(Cl)cc3)O2)O1` (stereo not given in full), the z-score [1] was -0.51 (inactive), the composite z-score [2] was -0.101 and the z-score [3] was 2.17 (inactive). The z-score [4] was 0.223 (inactive), the z-score [5] was 1.29 (inactive) and the z-score [6] was 0.272 (inactive). The z-score [7] was 0.688, the z-score [8] was 1.73 (inactive) and the z-score [9] was 0.148 (inactive). For the same compound, the z-score [10] was 0.879, the z-score [11] was -0.508 and the z-score [12] was 0.38. For the same compound, the z-score [13] was -0.796, the z-score [14] was -0.99 and the z-score [15] was -1.27. For the same compound, the z-score [16] was 0.718, the z-score [17] was -0.527 (inactive) and the z-score [18] was -0.342. For the same compound, the z-score [19] was -0.864 and the z-score [20] was 1.02 (inactive).

In the case of `CO[C@H]1COC(=O)CC=C[C@@H](C)COC(=O)[C@H]2CCCN2C(=O)CC=C[C@H]1C`, the z-score [1] is reported as 0.694 (inactive), the composite z-score [2] is reported as -0.217 and the z-score [3] is reported as -0.567 (inactive). For the same compound, the z-score [4] was -0.25 (inactive), the z-score [5] was -0.521 (inactive) and the z-score [6] was 0.0572 (inactive). For the same compound, the z-score [7] was 0.43, the z-score [8] was -0.166 (inactive) and the z-score [9] was 0.32 (inactive). For the same compound, the z-score [10] was 0.364, the z-score [11] was 1.22 and the z-score [12] was -0.429. For the same compound, the z-score [13] was 0.707, the z-score [14] was 0.462 and the z-score [15] was 0.18. For the same compound, the z-score [16] was 0.722, the z-score [17] was 0.00299 (inactive) and the z-score [18] was 0.418. The z-score [19] was 0.748 and the z-score [20] was -0.823 (inactive).

With `C#CCCCON=C1C[C@@H](O)[C@@H](O)[C@@H]2[C@@H]3C(=O)N(CC)C(=O)[C@@H]3CC[C@H]12` the z-score [1] was 0.135 (inactive), the composite z-score [2] was -0.0035 and the z-score [3] was 0.129 (inactive). For the same compound, the z-score [4] was 0.238 (inactive), the z-score [5] was -0.0312 (inactive) and the z-score [6] was 0.0581 (inactive). The z-score [7] was -0.403, the z-score [8] was -0.88 (inactive) and the z-score [9] was -0.231 (inactive). For the same compound, the z-score [10] was 0.15, the z-score [11] was -0.662 and the z-score [12] was -0.751. The z-score [13] was 0.0801, the z-score [14] was 0.489 and the z-score [15] was 0.516. For the same compound, the z-score [16] was -0.58, the z-score [17] was -0.625 (inactive) and the z-score [18] was -0.569. The z-score [19] was -0.533 and the z-score [20] was -0.479 (inactive).
